According to PubChem BioAssay (NCATS):
“And” between values parts separate entries of the source, which are not always exact repeats. Identical values can stand only once. Inconclusive results are not listed. The source made the active and inactive calls. Calls come from the whole dose curve; as a rule, active = well fitted inhibition curve with a large enough effect; inconclusive = small, poorly fitted or top-dose-only effect; inactive = flat fitted curve, though single readings scatter.

Experiment: Drug repurposing screens with cells derived from glioblastoma tumor samples (AID 1345199); note: nearly all actives have a fitted effect of over 40% in size
Conditions: GBM patient neurospheres viability, ATP luminescence, 48 h; at 45.9 µM (top of the series); tumour line B
Procedure, shortened: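 Four patient lines of CD133+ GBM neurospheres were screened at several concentrations; hits were retested in those lines plus three slower-growing GBM lines, using 48-hour treatment and ATP-based viability.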
% is set by controls: 0 for no effect and ±100 for the full control effect.

| Structure (SMILES) | activity, negative = cell killing |
| --- | --- |
| CCCCNCC(O)c1ccc(O)cc1 (stereo not drawn) | -14.1% (inactive) |
| C#CC(C)(O)CC (stereo not drawn) | -22.2% (inactive) |
| O=C(CCl)c1ccc(Oc2ccc(C(=O)CCl)cc2)cc1 | -24.4% (inactive) |
| CCC1(CC)C(=O)NC(=O)N(C)C1=O | -3.71% (inactive) |
| C=CCN1CC[C@]23c4c5ccc(O)c4O[C@H]2[C@@H](O)C=C[C@H]3[C@H]1C5 | -22.5% (inactive) |
| C=CCC1(C(C)CCC)C(=O)N=C(S)NC1=O (stereo not drawn) | -7.88% (inactive) |
| C[C@]12CCC(=O)C[C@@H]1CC[C@@H]1[C@@H]2CC[C@]2(C)[C@@H](O)CC[C@@H]12 | -19.9% (inactive) |
| CCCC(C)C1(CC)C(=O)NC(=O)NC1=O (stereo not drawn) | -11.9% (inactive) |
| O=C1CCCCC1CN1CCCCC1 (stereo not drawn) | -12.3% (inactive) |
| C[N+]1(C)CCCCC1COC(=O)C(O)(c1ccccc1)c1ccccc1 (stereo not drawn) | -0.912% (inactive) |
| C[C@@H]1[C@@H]2Cc3ccc(O)cc3[C@@]1(C)CCN2CC1CC1 | -1.24% (inactive) |
| C=CCN(C1=NCCN1)c1c(Cl)cccc1Cl | -5.59% (inactive) |
| O=c1[nH]cc(N(CCCl)CCCl)c(=O)[nH]1 | -11% (inactive) |
| O=P(O)(O)C(Cl)(Cl)P(=O)(O)O | 1.35% (inactive) |
| CNC1(c2ccccc2Cl)CCCCC1=O (stereo not drawn) | -12.1% (inactive) and -12.4% (inactive) |
| O=C1CN(O)C(c2ccccc2)=c2cc(Cl)ccc2=N1 | -13.2% (inactive) |
| c1ccc2sc(SNC3CCCCC3)nc2c1 | -13.7% (inactive) |
| C[C@]12CC[C@H]3[C@@H](CCC4=C(O)C(=O)CC[C@@H]43)[C@@H]1CC[C@@H]2OC(=O)CCC1CCCC1 | -11.4% (inactive) |
